# Data reported in PMC8384837, “Expanding the binding specificity for RNA recognition by a PUF domain”.
# Experiments:
# Experiment in all cases: yeast three-hybrid, YBZ-1, SC-Leu-His + 0.5 mM 3-AT, 4 days
# Settings in all cases: tags: N-Gal4 AD-HA kept; label: inside an RPR1-promoter hybrid RNA with tandem MS2 sites; ssRNA
# PUM1 PUF domain R5-RAR = PUM1 PUF domain R5-RAR (Homo sapiens, UniProt Q14671 828-1176, C1007R;R1008A;Q1011R)
# Method in brief: (§1)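 The interaction score is the log change in how often each variant appears, from input to selection. Frequencies came from PCR-amplified, Illumina-sequenced repeat regions of Pumilio-1 PUF domain libraries grown in strain YBZ-1 (LexA–MS2 coat fusion, HIS3 reporter) alongside matching RNA elements. Input plates were SC-Leu and selection plates were SC-Leu-His + 0.5 mM 3-AT, each for four days, and the log2 calculation used a pseudocount of 1 where a variant was absent.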
# PUM1 PUF domain R5-RQL = PUM1 PUF domain R5-RQL (Homo sapiens, UniProt Q14671 828-1176, C1007R;R1008Q;Q1011L)
# Method in brief: as §1
# PUM1 PUF domain R5-FRL = PUM1 PUF domain R5-FRL (Homo sapiens, UniProt Q14671 828-1176, C1007F;Q1011L)
# Method in brief: as §1
# PUM1 PUF domain R4-QHK = PUM1 PUF domain R4-QHK (Homo sapiens, UniProt Q14671 828-1176, N971Q;Q975K)
# Method in brief: as §1
# PUM1 PUF domain R4-PHC = PUM1 PUF domain R4-PHC (Homo sapiens, UniProt Q14671 828-1176, N971P;Q975C)
# Method in brief: as §1
# PUM1 PUF domain R3-FCV = PUM1 PUF domain R3-FCV (Homo sapiens, UniProt Q14671 828-1176, C935F;R936C;Q939V)
# Method in brief: as §1
# PUM1 PUF domain R3-FRM = PUM1 PUF domain R3-FRM (Homo sapiens, UniProt Q14671 828-1176, C935F;Q939M)
# Method in brief: as §1
# PUM1 PUF domain R1-RVM = PUM1 PUF domain R1-RVM (Homo sapiens, UniProt Q14671 828-1176, S863R;R864V;Q867M)
# Method in brief: as §1
# PUM1 PUF domain R1-RCV = PUM1 PUF domain R1-RCV (Homo sapiens, UniProt Q14671 828-1176, S863R;R864C;Q867V)
# Method in brief: as §1
# PUM1 PUF domain R1-KLE = PUM1 PUF domain R1-KLE (Homo sapiens, UniProt Q14671 828-1176, S863K;R864L;Q867E)
# Method in brief: as §1
# PUM1 PUF domain R3-RQW = PUM1 PUF domain R3-RQW (Homo sapiens, UniProt Q14671 828-1176, C935R;R936Q;Q939W)
# Method in brief: as §1
# PUM1 PUF domain R5-DFL = PUM1 PUF domain R5-DFL (Homo sapiens, UniProt Q14671 828-1176, C1007D;R1008F;Q1011L)
# Method in brief: as §1
# PUM1 PUF domain R4-CLQ = PUM1 PUF domain R4-CLQ (Homo sapiens, UniProt Q14671 828-1176, N971C;H972L)
# Method in brief: as §1
# PUM1 PUF domain R6-HFL = molecular target: T1, PUM1 PUF domain R6-HFL (Homo sapiens, UniProt Q14671 828-1176, N1043H;Y1044F;Q1047L)
# T1 sequence: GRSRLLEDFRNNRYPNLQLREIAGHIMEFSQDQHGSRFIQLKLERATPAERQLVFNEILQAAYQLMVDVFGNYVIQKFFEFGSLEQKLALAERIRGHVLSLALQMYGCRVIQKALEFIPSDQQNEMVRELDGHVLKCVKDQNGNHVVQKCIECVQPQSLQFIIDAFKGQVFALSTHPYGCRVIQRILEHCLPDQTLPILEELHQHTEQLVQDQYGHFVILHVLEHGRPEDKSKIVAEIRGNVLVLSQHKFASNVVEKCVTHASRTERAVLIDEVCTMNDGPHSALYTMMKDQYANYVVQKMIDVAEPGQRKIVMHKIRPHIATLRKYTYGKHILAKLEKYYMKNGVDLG
# Method in brief: as §1
# PUM1 PUF domain R7-GQR = PUM1 PUF domain R7-GQR (Homo sapiens, UniProt Q14671 828-1176, S1079G;N1080Q;E1083R)
# Method in brief: as §1
# PUM1 PUF domain R7-EFR = PUM1 PUF domain R7-EFR (Homo sapiens, UniProt Q14671 828-1176, S1079E;N1080F;E1083R)
# Method in brief: as §1
# PUM1 PUF domain R4-FAA = PUM1 PUF domain R4-FAA (Homo sapiens, UniProt Q14671 828-1176, N971F;H972A;Q975A)
# Method in brief: as §1
# PUM1 PUF domain R5-HNR = PUM1 PUF domain R5-HNR (Homo sapiens, UniProt Q14671 828-1176, C1007H;R1008N;Q1011R)
# Method in brief: as §1
# PUM1 PUF domain R5-SGG = PUM1 PUF domain R5-SGG (Homo sapiens, UniProt Q14671 828-1176, C1007S;R1008G;Q1011G)
# Method in brief: as §1
# PUM1 PUF domain R1-SPE = PUM1 PUF domain R1-SPE (Homo sapiens, UniProt Q14671 828-1176, R864P;Q867E)
# Method in brief: as §1
sequence,measurement,setting,value
GGCUAGAACUAGUGGAUCCCCCGGCGCCCGGCGGCUCGAGCCCGGGUAAGUGUCAAUAGUCUGCAUGCCGCCGGGCGCCAUGCCUGCAGGUCGACUCUAGAAAACAUG,binding signal,PUM1 PUF domain R5-RAR,3.66 log2 enrichment (interaction score)
same,binding signal,PUM1 PUF domain R5-RQL,2.74 log2 enrichment (interaction score)
same,binding signal,PUM1 PUF domain R5-FRL,2.63 log2 enrichment (interaction score)
GGCUAGAACUAGUGGAUCCCCCGGCGCCCGGCGGCUCGAGCCCGGGUAAGUGUACAUAGUCUGCAUGCCGCCGGGCGCCAUGCCUGCAGGUCGACUCUAGAAAACAUG,binding signal,PUM1 PUF domain R4-QHK,3.41 log2 enrichment (interaction score)
same,binding signal,PUM1 PUF domain R4-PHC,3.16 log2 enrichment (interaction score)
GGCUAGAACUAGUGGAUCCCCCGGCGCCCGGCGGCUCGAGCCCGGGUAAGUGUAAGUAGUCUGCAUGCCGCCGGGCGCCAUGCCUGCAGGUCGACUCUAGAAAACAUG,binding signal,PUM1 PUF domain R3-FCV,4.56 log2 enrichment (interaction score)
same,binding signal,PUM1 PUF domain R3-FRM,5.33 log2 enrichment (interaction score)
GGCUAGAACUAGUGGAUCCCCCGGCGCCCGGCGGCUCGAGCCCGGGUAAGUGUAAAUCGUCUGCAUGCCGCCGGGCGCCAUGCCUGCAGGUCGACUCUAGAAAACAUG,binding signal,PUM1 PUF domain R1-RVM,3.24 log2 enrichment (interaction score)
same,binding signal,PUM1 PUF domain R1-RCV,3.67 log2 enrichment (interaction score)
same,binding signal,PUM1 PUF domain R1-KLE,3.36 log2 enrichment (interaction score)
GGCUAGAACUAGUGGAUCCCCCGGCGCCCGGCGGCUCGAGCCCGGGUAAGUGUAAUUAGUCUGCAUGCCGCCGGGCGCCAUGCCUGCAGGUCGACUCUAGAAAACAUG,binding signal,PUM1 PUF domain R3-FRM,0.74 log2 enrichment (interaction score)
same,binding signal,PUM1 PUF domain R3-RQW,2.52 log2 enrichment (interaction score)
GGCUAGAACUAGUGGAUCCCCCGGCGCCCGGCGGCUCGAGCCCGGGUAAGUGUAAAUAGUCUGCAUGCCGCCGGGCGCCAUGCCUGCAGGUCGACUCUAGAAAACAUG,binding signal,PUM1 PUF domain R5-DFL,3.51 log2 enrichment (interaction score)
same,binding signal,PUM1 PUF domain R4-CLQ,3.83 log2 enrichment (interaction score)
same,binding signal,PUM1 PUF domain R5-RAR,0.57 log2 enrichment (interaction score)
same,binding signal,PUM1 PUF domain R6-HFL,2.57 log2 enrichment (interaction score)
same,binding signal,PUM1 PUF domain R5-FRL,1.49 log2 enrichment (interaction score)
GGCUAGAACUAGUGGAUCCCCCGGCGCCCGGCGGCUCGAGCCCGGGUAAGUGUAAAUGGUCUGCAUGCCGCCGGGCGCCAUGCCUGCAGGUCGACUCUAGAAAACAUG,binding signal,PUM1 PUF domain R1-RVM,1.04 log2 enrichment (interaction score)
GGCUAGAACUAGUGGAUCCCCCGGCGCCCGGCGGCUCGAGCCCGGGUAAGUUUAAAUAGUCUGCAUGCCGCCGGGCGCCAUGCCUGCAGGUCGACUCUAGAAAACAUG,binding signal,PUM1 PUF domain R7-GQR,2.78 log2 enrichment (interaction score)
same,binding signal,PUM1 PUF domain R7-EFR,2.09 log2 enrichment (interaction score)
GGCUAGAACUAGUGGAUCCCCCGGCGCCCGGCGGCUCGAGCCCGGGUAAGUGUAUAUAGUCUGCAUGCCGCCGGGCGCCAUGCCUGCAGGUCGACUCUAGAAAACAUG,binding signal,PUM1 PUF domain R4-FAA,2.2 log2 enrichment (interaction score)
same,binding signal,PUM1 PUF domain R4-PHC,4.13 log2 enrichment (interaction score)
GGCUAGAACUAGUGGAUCCCCCGGCGCCCGGCGGCUCGAGCCCGGGUAAGUCUAAAUAGUCUGCAUGCCGCCGGGCGCCAUGCCUGCAGGUCGACUCUAGAAAACAUG,binding signal,PUM1 PUF domain R7-EFR,2.21 log2 enrichment (interaction score)
GGCUAGAACUAGUGGAUCCCCCGGCGCCCGGCGGCUCGAGCCCGGGUAAGUGUUAAUAGUCUGCAUGCCGCCGGGCGCCAUGCCUGCAGGUCGACUCUAGAAAACAUG,binding signal,PUM1 PUF domain R5-HNR,4.6 log2 enrichment (interaction score)
same,binding signal,PUM1 PUF domain R5-RAR,2.31 log2 enrichment (interaction score)
same,binding signal,PUM1 PUF domain R5-FRL,1.67 log2 enrichment (interaction score)
GGCUAGAACUAGUGGAUCCCCCGGCGCCCGGCGGCUCGAGCCCGGGUAAGUGUGAAUAGUCUGCAUGCCGCCGGGCGCCAUGCCUGCAGGUCGACUCUAGAAAACAUG,binding signal,PUM1 PUF domain R5-SGG,3.53 log2 enrichment (interaction score)
same,binding signal,PUM1 PUF domain R5-FRL,0.24 log2 enrichment (interaction score)
GGCUAGAACUAGUGGAUCCCCCGGCGCCCGGCGGCUCGAGCCCGGGUAAGUGUAAAUUGUCUGCAUGCCGCCGGGCGCCAUGCCUGCAGGUCGACUCUAGAAAACAUG,binding signal,PUM1 PUF domain R1-SPE,2.78 log2 enrichment (interaction score)
same,binding signal,PUM1 PUF domain R1-RVM,2.87 log2 enrichment (interaction score)
same,binding signal,PUM1 PUF domain R1-RCV,1.82 log2 enrichment (interaction score)
same,binding signal,PUM1 PUF domain R1-KLE,4.05 log2 enrichment (interaction score)
